Only some compounds are listed: those with a hit (about 8.1% of all), similar ones and a draw of the others.
KB-3-1 cytotox = kills parental KB-3-1 adenocarcinoma cells; KB-3-1 viability, CellTiter-Glo ATP luminescence, 72 h; Potency, µM (series often up to 46.1 µM), hits mostly cytotoxic; 400,000 compounds, 1.4% hits; note: % is set by controls: 0 for no effect and ±100 for the full control effect; nearly all actives have a fitted effect of over 60% in size
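Using CellTiter-Glo luminescence, growth of non-resistant KB-3-1 adenocarcinoma cells is assessed 72 h after pin-tool compound addition at 37 °C. Normalized responses across the concentration series yield fitted curves.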
KB-V1 MDR tox = kills drug-selected multidrug resistant KB-V1 cells; KB-V1 MDR cells viability, CellTiter-Glo, 72 h; Potency, µM (doses to about 46.1 µM), actives largely listed as cytotoxic; 400,000 compounds, 3.4% hits; AID 1347076; note: % is set by controls: 0 for no effect and ±100 for the full control effect; nearly all actives have a fitted effect of over 60% in size
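Cytotoxicity toward P-gp-expressing KB-V1 cells was determined as loss of CellTiter-Glo luminescence after 72 h at 37 degrees C. Compounds were tested in quantitative HTS format across a concentration range, with curves fitted to normalized data.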
SW480 rerep = inducers of DNA re-replication in SW480 colon cancer cells; SW480 DNA re-replication, Hoechst DNA content imaging, 48 h; Potency, µM (series often up to 46.1 µM), without a hit: at the highest dose re-replication activation, hits mostly activators; 340,000 compounds, 1.8% hits; AID 624297; note: % of control where 0% means no effect; nearly all actives have a fitted effect of over 55% in size
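DNA re-replication was detected as more nuclei of elevated Hoechst intensity after 48 hr exposure to compound (23 nL pinned per well of 250 cells).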
MCF10A rereplic = induces DNA re-replication in MCF 10a normal breast cells; AID 624296; MCF 10A DNA re-replication, Hoechst nuclear intensity, 48 h; Potency, µM (titrated, usually from 46.1 µM), without a hit: at the highest dose activity, positive = re-replication, hits mostly activators; 350,000 compounds, 2.9% hits; note: % of control where 0% means no effect; nearly all actives have a fitted effect of over 50% in size
ELG1 DNA repair = ELG1-dependent DNA repair inhibition; Potency, µM (series often up to 46.1 µM), for the others: top-dose activity change, negative = inhibition, hits mostly inhibitors; 330,000 compounds, 2.3% hits; HEK293T ELG1-luciferase reporter, luminescence, 16 h; DNA damage induced by 5-fluorouridine; note: % is set by controls: 0 for no effect and ±100 for the full control effect; nearly all actives have a fitted effect of over 55% in size
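Quantitative HTS, concentration-response format. 2,000 cells/well co-treated with 5-fluorouridine and compound, 16 hr in 5% CO2 at 37 °C; ONE-Glo luminescence read after 30 min.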
Starred values were filed as active, the others as inactive; i = inactive; u = inconclusive; x = no result shown; ! = a repeat was not active. Calls come from the whole dose curve; as a rule, active = well fitted curve in the direction sought with a large enough effect; inconclusive = small, poorly fitted or top-dose-only effect, or another doubt; inactive = no such curve, though single readings can be large; an effect the other way counts as inactive or inconclusive. Potency is the fitted concentration of half-maximal effect.

SMILES | KB-3-1 cytotox | KB-V1 MDR tox | SW480 rerep | MCF10A rereplic | ELG1 DNA repair
COc1ccc(-c2nnc3n(CCc4ccccc4)c(=O)c4ccccc4n23)c(OC)c1 | i | u | 16.6% | 20.6µM* | 8.2µM*
Cc1cc(SC#N)cc(C)c1NC(=O)CCl | i | i | x | u | -25.5%
O=C(Nc1nnc(-c2ccccc2)s1)C1CCCN(C(=O)c2ccoc2)C1 (stereo not given) | i | i | x | x | x
ClCCn1cnc2c(SCc3ccccc3)ncnc21 | 4.11µM* | 6.51µM* | u | 16.4% | x
CCOc1cc(/C=N/N=C(N)N)ccc1OCc1ccc(Cl)cc1 | u | u | u | 18.4µM* | -11.3%
COC(=O)[C@@H]1N2C(=O)[C@@H](NC(=O)C(C)Oc3ccccc3)[C@H]2SC1(C)C (stereo not given in full) | i | i | x | x | x
CCc1nc2ccc(C(=O)NCCNC(C)=O)cn2c1N(C)Cc1ccc(OC)cc1 | i | i | x | x | x
COc1ccccc1-c1csc(C(O)c2ccccc2)n1 (stereo not given) | i | u | x | x | x
Cc1cc(C)cc(OCCNC(=O)c2cc(S(=O)(=O)N3CCOCC3)ccc2F)c1 | 23.1µM* | u | u | 19.9% | u
CCOC(=O)c1c(-c2cccs2)csc1NC(=O)CSc1ncn[nH]1 | i | 20.6µM* | 1.9% | u | -11.8%
O=C(Nc1ccc(Oc2c(F)c(F)c(F)c(F)c2F)cc1)OC1CCN2Cc3ccccc3N=C12 (stereo not given) | 8.2µM* | u | 13µM* | 13µM* | u
Cn1c(-c2sc3cc(C(F)(F)F)cnc3c2-c2ccccn2)n[nH]c1=S | i | i | 2.0% | 3.5% | 12.4%
COc1ccc(NC(=O)c2cccc(Oc3ccccc3)c2)cn1 | 8.2µM* | u | u | u | 0.0%
CCCCn1c(=O)[nH]c(=O)c2c1nc(Cn1ncc(Cl)c(Cl)c1=O)n2CCC | 2.91µM* | i | u | u | 23.1µM*
COc1cc(-c2nnc(SCC(=O)N3c4ccccc4Sc4ccccc43)o2)cc(OC)c1OC | u | i | 1.1% | u | 7.31µM*
COc1ccccc1NC(=O)c1ccc(-c2ccc(Br)cc2)o1 | 5.8µM* | 3.26µM* | u | u | -20.1%
N#Cc1ccc(Oc2cccc3cccnc23)c([N+](=O)[O-])c1 | i | 20.6µM* | 11.9% | u | -1.4%
O=C1CCCC2=C1C(c1ccsc1)CC(=O)N2c1nnc(SCc2ccccc2)s1 (stereo not given) | i | i | -2.5% | -2.0% | -2.1%
O=C(COc1ccc(Cl)cc1)Nc1nc(-c2cccs2)cs1 | i | i | -2.4% | 13µM* | 0.9%
COc1ccc(/C=C2\CCCCC2=O)cc1 | i | i | -9.2% | -0.7% | x
N#C/C(=C\c1c(Oc2ccc(Cl)cc2)nc2ccccn2c1=O)C(=O)NC1CCS(=O)(=O)C1 (stereo not given) | u | i | u | 5.17µM* | 9.9%
COC(=O)c1c(C)[nH]c(C(=O)OCC(=O)c2c(N)n(CC(C)C)c(=O)n(C)c2=O)c1C | u | i | 15.8% | u | 16.4µM*
COC(=O)C1=CN(Cc2cccs2)C=C(C(=O)OC)C1c1ccc(OC)cc1OC | i | i | 24.3% | u | 4.1%
COc1ccc(S(=O)(=O)N2CCCCCC2)cc1C(=O)N(C)Cc1ccc(C(C)(C)C)cc1 | u | u | -16.8% | 18.4µM* | u
O=C(COC(=O)c1ccc(C(F)(F)F)cc1)NC(=O)C1CCCCC1 | i | i | x | x | x
SMILES | KB-3-1 cytotox | KB-V1 MDR tox | SW480 rerep | MCF10A rereplic | ELG1 DNA repair
Cc1ccc(C2=CSC3=NCCN23)cc1 | i | i | 0.1% | 7.31µM* | x
COc1ccc(C(=O)/C=C/C(=O)N(Cc2ccccc2OC)C(C(=O)NC2CCCCC2)c2ccncc2)c(O)c1 (stereo not given) | u | u | 11.0% | u | 20.6µM*
Cc1cc2c(N)cccc2nn1 | i | i | 1.0% | -2.0% | 18.7%
CC(=O)N1CCc2cc(NC(=O)C3(C)CCN3Cc3ccccc3Cl)ccc21 (stereo not given) | i | i | x | x | x
CCOC(=O)c1c(CN2CCN(C)CC2)n(C)c2cc(Br)c(OC)cc12 | u | u | u | u | 22.2%
CCN(CC1CCCO1)C(=O)CCc1nnc(CCc2ccccc2)o1 (stereo not given) | i | i | x | x | x
COc1ccc(NC(=O)c2cccc(S(=O)(=O)Nc3ccc(Br)cc3)c2)cn1 | 11.6µM* | u | -4.5% | u | u
Cc1cccc(CSCc2ccc(C(=O)NCCc3ccccc3)o2)c1 | i | i | x | x | x
NC(=O)c1ccccc1NC(=O)c1ccc(-c2ccc(Br)cc2)o1 | i | i | x | x | x
COc1cccc2ccc(CC(O)(c3ccccc3)c3ccccc3)nc12 | i | i | x | x | x
Cc1c(C(=O)N2CCc3ccccc32)oc2ccccc12 | i | 18.4µM* | 18.7% | 3.0% | u
COc1cc([C@@H]2c3cc4c(cc3[C@@H](O)[C@H]3COC(=O)[C@H]23)OCO4)cc(OC)c1O[Si](C)(C)C(C)(C)C | 5.8µM* | u | -7.3% | u | u
O=C1C=C(c2ccc3ncccc3c2)C[C@@H](c2ccc(Cl)cc2)C1 | u | u | 8.2% | 23.1µM* | u
CCN(CC)CCN1CCn2c3c(c4cc(C)ccc42)CCCC31 (stereo not given) | i | i | 14.6µM* | 4.11µM* | 11.1%
CCC1CN(C(=O)N2CCC(C(=O)Nc3ccccc3OC)CC2)c2ccccc2O1 (stereo not given) | i | i | -5.7% | 9.4% | u
Cc1cc(C)nc(Nc2ccc(O)cc2)n1 | i | i | -1.9% | 4.6% | 7.1%
O=C(CSc1ncnc2c1cnn2-c1ccccc1)NC1CCCC1 | u | u | -1.7% | 8.0% | u
CSc1ncc2[nH]c(C(O)c3ccccc3)nc2n1 (stereo not given) | 3.26µM* | 8.2µM* | 0.3% | 2.0% | x
Cc1cccc(/C=C/c2cccs2)n1 | 2.31µM* | i | x | x | x
Cc1cc(C)nc(NC(=O)/C=C/c2cccs2)c1 | i | i | 1.4% | -4.6% | u
CCC(C(=O)Nc1ccc(F)cc1F)n1nc(-c2ccccc2)c2c(c1=O)CCCC2 (stereo not given) | i | i | x | x | x
Cn1cnc([N+](=O)[O-])c1S(=O)(=O)c1cccc(Cl)c1 | u | u | 5.8µM* | 3.66µM* | u
COCCCNC(=S)N(Cc1ccccc1)Cc1nc2ccccc2c(=O)[nH]1 | i | i | -0.4% | -4.8% | -14.6%
CCOC(=O)c1c(CN2CCCCC2)n(C)c2cc(Br)c(O)cc12 | i | 10.3µM* | 10.4% | 23.4% | u
Cc1ccc(S(=O)(=O)N2CCN(c3ccnc4cc(Cl)ccc34)CC2)cc1 | u | i | -18.7% | 13.1% | u
COC(=O)c1n[nH]n(-c2ccccc2)c1=O | i | i | x | x | x

From PubChem
